Measured values published in the supplement of paper PMC6555819.

The sequences below were run on LXRb:RXRa (NR concentration 270 nM, RXRa partner concentration 90 nM) (assay: PBM binding z-score (relative to random genomic background probes); higher = stronger binding; sequences stand for … in GC…GCGATTGACAGCGTAGAATGAAGG).
Experimental: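 Protein-binding microarray (Agilent 4x180K custom design, double-stranded 60-nt probes: 5' GC cap, 34-nt variable region, 24-nt constant primer region; full probe sequence given). Purified or IVT nuclear receptor:RXRα heterodimers (3:1 NR:RXRα, mostly 270:90 nM) or homodimers were incubated for 1 h in PBS with 2% milk and no ligand, then detected with Alexa488 antibodies. Fluorescence from o1-orientation probes (~5 replicates averaged) was converted to z-scores against 500 random hg19 background probes. Variable regions are seed direct-repeat (DR0–DR5) sites, all their single-nucleotide variants and half-site ablations.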

Sequence | PBM binding z-score
TATACAGGGTCAAAGGCCAAAGTACGAATGTCGA | 5.4
CGAACTAGGTCGCCAGGACAGTGAAGAGGTTGGA | -0.222
CGTCTAAGGTCATAGGAGGTCAGTGAAGACAGAT | 6.9
AGTCAAAGTGCATCTAGGTAACGTAAGATATGCT | 0.11
GGAACGAGGTCATTCGAGTTGATAGCATGGCGAT | 4.8
TCTCGGAGGACACTAAAGGTCAGAGCTCGACATC | 3.73
TAGCCTAGGTCATGGGCCAGTGTACCACGCGAAC | 2.46
TGTCAACGTTCAAAGGTAACGTAAGTATCCACAC | 0.759
AGAATGGGGTTACCAAAGATCAGGGAAACGCTTG | 5.03
CGTCCAAGGTCATAGAGGTCAGTGAATGCCGAGT | 5.69
AGCGAAAGGTCGAGGTGAGTATAGAGAAAGGGAA | 2.7
TACCCTAGGTCATTCAGGGGCCAGTATAGAAAGC | 4.5
GCTTACGGGTCCAAGGTTATAGCATGAATAGAAT | 0.855
CCAACTGGGCCAAAAAGGTCATTGATGCCGATAA | 4.36
AACGAAAGGTCGAAGGTGAGTATACCCACCCGAA | 3.06
CCTTAAGGGTCACGAGGTTATAGCACGACGAGCG | 5.38
TAGCCTAGGTCATTCAGGGGCCAGCATAGAAAGC | 3.03
CCTACTGGGCCATTCAGAGGTCAATGATCATATG | 3.64
CGAACTAGGTCATTGACAGGACAGTGGATAGTAA | 1.97
CGAACTAGGTCACCCAGGACAGTGAATACATTGA | 1.93

Sequence | PBM binding z-score
TCTGCTAGGTCAACGTTGGTCAGCTAATCTGCTA | 1.61
CCTAGTTGGTCAAGGTCACACCCGCTATAGGTAC | 3.5
AGTCAAACTTCAGGACGAGGTAACGTAAAGCACG | -0.266
TCTCGGAGGACACCAAAGGTCAGAGCTCGACATC | 3.46
ATCGAAAGGTCGTGAGGTAAGTATACAGAAAGGC | 3.5
CGTCAAAGGTCAGCAGGTCAGTGAAAGCGACGTG | 4.97
TCTCGGAGGAAACGAAAGGTCAGAGCTCGACATC | 3.1
GGAACGAGGTCAAGTTGATAGCAGAGTTTGATGG | 5.3
CGTCAAAGTTCAACTAAGGTTACGTAAAGCACGC | 5.4
AATACAAGGTCATCGTAGGCCAGAGTACGCACAG | 5.13
TGTCAATGTTCAAAGGTAACGTAAGTATCCACAC | 0.772
AGTCAAAGTTCAGGACGACGTAACGTAAAGCACG | 1.67
ATATGTAGGTTAGCTGAGGTCATTCAGACTAGGC | 4.72
CGTCAAACTTCAACTAAGGTAACGTAAAGCACGC | 0.543
CGTCCAAGGTCACGGTCAGTGAAAGAGACTCGAA | 4.76
ACTCGGATGACAAAGGTCAGAGCTACGCCAGTGA | 3.36
TTACCAAGGTGAAAGGTCGTTGCTGCACGCCTTG | 2.89
ATATGTAGTTTATCGGGTCATTCAGTTTGCGCAT | 2.94
CCTACTGGGCCATTCAGAGGGCATTGATCATATG | -0.224
CATACAGGGTCGGCTAGGCCAGAGTAGGGACGGC | -0.242
